# Measurements reported in PubChem BioAssay AID1159580 (chemical genetic matrix, 2015).
# In all, about 5,500 compounds went through this assay and about 2,000 (36%) were called active. Inconclusive results (about 18%) are left out. The list shows a part of the results. Values without a mark were called inactive. Rule as the data show it: active = normalized growth mostly below about 0.91 (no sharp cut-off); inconclusive = no clear call, values can overlap the other calls; inactive = mostly above about 0.92.
# Assay: chemical genetic growth profiling, strain panel (AID 1159580);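 also: tested at 20 µM; growth read once vehicle control cultures reached saturation at 30 °C; 1 = growth at the plate median or of vehicle wells; lower values mean less growth of the strain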
# Settings: growth OD
# [1] = S. cerevisiae deletion strains, locus YHR030C, strain SLT2, stronger effect = lower value
# [2] = S. cerevisiae deletion strains, locus YJL187C, strain SWE1, stronger effect = lower value
smiles,measurement,setting,value
O=S(=O)(O)O,normalized growth,"S. cerevisiae deletion strains, locus YAL021C, strain ccr4, stronger effect = lower value",0.973
same,normalized growth,"S. cerevisiae deletion strains, locus YAL026C, strain drs2, stronger effect = lower value",0.983
same,normalized growth,"S. cerevisiae deletion strains, locus YAL030W, strain snc1, stronger effect = lower value",0.985
same,normalized growth,"S. cerevisiae deletion strains, locus YBL061C, strain skt5, stronger effect = lower value",0.975
same,normalized growth,"S. cerevisiae deletion strains, locus YBR009C, strain hhf1, stronger effect = lower value",0.991
same,normalized growth,"S. cerevisiae deletion strains, locus YBR023C, strain chs3, stronger effect = lower value",0.98
same,normalized growth,"S. cerevisiae deletion strains, locus YBR171W, strain sec66, stronger effect = lower value",0.961
same,normalized growth,"S. cerevisiae deletion strains, locus YBR231C, strain swc5, stronger effect = lower value",0.976
same,normalized growth,"S. cerevisiae deletion strains, locus YBR279W, strain paf1, stronger effect = lower value",0.985
same,normalized growth,"S. cerevisiae deletion strains, locus YCL011C, strain gbp2, stronger effect = lower value",0.965
same,normalized growth,"S. cerevisiae deletion strains, locus YCL016C, strain dcc1, stronger effect = lower value",0.981
same,normalized growth,"S. cerevisiae deletion strains, locus YCL061C, strain MRC1, stronger effect = lower value",0.993
same,normalized growth,"S. cerevisiae deletion strains, locus YCL069W, strain vba3, stronger effect = lower value",0.969
same,normalized growth,"S. cerevisiae deletion strains, locus YCR088W, strain abp1, stronger effect = lower value",0.956
same,normalized growth,"S. cerevisiae deletion strains, locus YDL005C, strain med2, stronger effect = lower value",0.954
same,normalized growth,"S. cerevisiae deletion strains, locus YDL040C, strain nat1, stronger effect = lower value",0.988
same,normalized growth,"S. cerevisiae deletion strains, locus YDR001C, strain nth1, stronger effect = lower value",0.987
same,normalized growth,"S. cerevisiae deletion strains, locus YDR069C, strain doa4, stronger effect = lower value",0.964
same,normalized growth,"S. cerevisiae deletion strains, locus YDR137W, strain rgp1, stronger effect = lower value",1.01
same,normalized growth,"S. cerevisiae deletion strains, locus YDR159W, strain sac3, stronger effect = lower value",0.985
same,normalized growth,"S. cerevisiae deletion strains, locus YDR195W, strain ref2",1
same,normalized growth,"S. cerevisiae deletion strains, locus YDR297W, strain sur2, stronger effect = lower value",0.976
same,normalized growth,"S. cerevisiae deletion strains, locus YDR334W, strain swr1, stronger effect = lower value",0.976
same,normalized growth,"S. cerevisiae deletion strains, locus YDR335W, strain msn5, stronger effect = lower value",0.978
same,normalized growth,"S. cerevisiae deletion strains, locus YDR392W, strain spt3, stronger effect = lower value",0.914
same,normalized growth,"S. cerevisiae deletion strains, locus YEL003W, strain gim4, stronger effect = lower value",0.988
same,normalized growth,"S. cerevisiae deletion strains, locus YEL037C, strain rad23, stronger effect = lower value",0.969
same,normalized growth,"S. cerevisiae deletion strains, locus YEL061C, strain CIN8 (second series), stronger effect = lower value",0.971
same,normalized growth,"S. cerevisiae deletion strains, locus YER015W, strain faa2, stronger effect = lower value",0.975
same,normalized growth,"S. cerevisiae deletion strains, locus YER016W, strain bim1, stronger effect = lower value",0.983
same,normalized growth,"S. cerevisiae deletion strains, locus YER111C, strain swi4, stronger effect = lower value",0.967
same,normalized growth,"S. cerevisiae deletion strains, locus YER155C, strain BEM2 (second series), stronger effect = lower value",0.976
same,normalized growth,"S. cerevisiae deletion strains, locus YFR010W, strain ubp6, stronger effect = lower value",0.973
same,normalized growth,"S. cerevisiae deletion strains, locus YGL167C, strain pmr1, stronger effect = lower value",0.973
same,normalized growth,"S. cerevisiae deletion strains, locus YGL173C, strain kem1, stronger effect = lower value",0.962
same,normalized growth,"S. cerevisiae deletion strains, locus YGL227W, strain vid30, stronger effect = lower value",0.961
same,normalized growth,"S. cerevisiae deletion strains, locus YGL240W, strain doc1, stronger effect = lower value",0.982
same,normalized growth,"S. cerevisiae deletion strains, locus YGL253W, strain hxk2, stronger effect = lower value",0.969
same,normalized growth,"S. cerevisiae deletion strains, locus YHR013C, strain ard1, stronger effect = lower value",0.96
same,normalized growth,"S. cerevisiae deletion strains, locus YHR027C, strain rpn1, stronger effect = lower value",0.978
same,normalized growth,[1],1.04
same,normalized growth,"S. cerevisiae deletion strains, locus YHR079C, strain IRE1, stronger effect = lower value",1.06
same,normalized growth,"S. cerevisiae deletion strains, locus YHR142W, strain chs7, stronger effect = lower value",0.961
same,normalized growth,"S. cerevisiae deletion strains, locus YJL092W, strain hpr5, stronger effect = lower value",0.95
same,normalized growth,"S. cerevisiae deletion strains, locus YJL095W, strain BCK1 (second series), stronger effect = lower value",0.981
same,normalized growth,"S. cerevisiae deletion strains, locus YJL095W, strain BCK1, stronger effect = lower value",1.06
same,normalized growth,"S. cerevisiae deletion strains, locus YJL115W, strain asf1, stronger effect = lower value",0.981
same,normalized growth,"S. cerevisiae deletion strains, locus YJL129C, strain trk1, stronger effect = lower value",0.961
same,normalized growth,"S. cerevisiae deletion strains, locus YJL154C, strain vps35, stronger effect = lower value",0.977
same,normalized growth,"S. cerevisiae deletion strains, locus YJL164C, strain tpk1, stronger effect = lower value",0.983
same,normalized growth,"S. cerevisiae deletion strains, locus YJL166W, strain qcr8, stronger effect = lower value",0.977
same,normalized growth,[2],0.981
same,normalized growth,"S. cerevisiae deletion strains, locus YJR066W, strain TOR1, stronger effect = lower value",0.967
same,normalized growth,"S. cerevisiae deletion strains, locus YKL160W, strain elf1, stronger effect = lower value",0.987
same,normalized growth,"S. cerevisiae deletion strains, locus YKR026C, strain gcn3, stronger effect = lower value",0.975
same,normalized growth,"S. cerevisiae deletion strains, locus YKR091W, strain srl3, stronger effect = lower value",0.977
same,normalized growth,"S. cerevisiae deletion strains, locus YLL001W, strain dnm1, stronger effect = lower value",0.992
same,normalized growth,"S. cerevisiae deletion strains, locus YLL026W, stronger effect = lower value",0.966
same,normalized growth,"S. cerevisiae deletion strains, locus YLL041C, strain sdh2, stronger effect = lower value",0.988
same,normalized growth,"S. cerevisiae deletion strains, locus YLR027C, strain aat2, stronger effect = lower value",0.985
same,normalized growth,"S. cerevisiae deletion strains, locus YLR113W, strain HOG1, stronger effect = lower value",0.992
same,normalized growth,"S. cerevisiae deletion strains, locus YLR221C, strain rsa3, stronger effect = lower value",0.979
same,normalized growth,"S. cerevisiae deletion strains, locus YLR258W, strain gsy2, stronger effect = lower value",0.98
same,normalized growth,"S. cerevisiae deletion strains, locus YLR262C, strain YPT6 (second series), stronger effect = lower value",1
same,normalized growth,"S. cerevisiae deletion strains, locus YLR320W, strain mms22, stronger effect = lower value",0.969
same,normalized growth,"S. cerevisiae deletion strains, locus YLR342W, strain FKS1, stronger effect = lower value",0.955
same,normalized growth,"S. cerevisiae deletion strains, locus YLR357W, strain rsc2, stronger effect = lower value",0.951
same,normalized growth,"S. cerevisiae deletion strains, locus YLR370C, strain arc18, stronger effect = lower value",0.965
same,normalized growth,"S. cerevisiae deletion strains, locus YLR384C, strain iki3, stronger effect = lower value",0.977
same,normalized growth,"S. cerevisiae deletion strains, locus YML120C, strain ndi1, stronger effect = lower value",0.979
same,normalized growth,"S. cerevisiae deletion strains, locus YMR058W, strain fet3, stronger effect = lower value",0.985
same,normalized growth,"S. cerevisiae deletion strains, locus YMR125W, strain sto1, stronger effect = lower value",0.944
same,normalized growth,"S. cerevisiae deletion strains, locus YMR129W, stronger effect = lower value",0.99
same,normalized growth,"S. cerevisiae deletion strains, locus YMR205C, strain PFK2, stronger effect = lower value",0.976
same,normalized growth,"S. cerevisiae deletion strains, locus YMR231W, strain pep5, stronger effect = lower value",0.956
same,normalized growth,"S. cerevisiae deletion strains, locus YNL071W, strain lat1, stronger effect = lower value",0.959
same,normalized growth,"S. cerevisiae deletion strains, locus YNL183C, strain NPR1, stronger effect = lower value",0.986
same,normalized growth,"S. cerevisiae deletion strains, locus YNL209W, strain ssb2, stronger effect = lower value",0.975
same,normalized growth,"S. cerevisiae deletion strains, locus YNL248C, strain rpa49, stronger effect = lower value",0.978
same,normalized growth,"S. cerevisiae deletion strains, locus YNL322C, strain KRE1 (second series), stronger effect = lower value",0.966
same,normalized growth,"S. cerevisiae deletion strains, locus YNR049C, strain mso1, stronger effect = lower value",0.983
same,normalized growth,"S. cerevisiae deletion strains, locus YOR001W, strain rrp6, stronger effect = lower value",0.964
same,normalized growth,"S. cerevisiae deletion strains, locus YOR070C, strain gyp1, stronger effect = lower value",0.974
same,normalized growth,"S. cerevisiae deletion strains, locus YOR080W, strain dia2, stronger effect = lower value",0.968
same,normalized growth,"S. cerevisiae deletion strains, locus YOR083W, strain WHI5, stronger effect = lower value",0.986
same,normalized growth,"S. cerevisiae deletion strains, locus YOR106W, strain vam3, stronger effect = lower value",0.934
same,normalized growth,"S. cerevisiae deletion strains, locus YOR231W, strain MKK1, stronger effect = lower value",1.02
same,normalized growth,"S. cerevisiae deletion strains, locus YOR265W, strain rbl2, stronger effect = lower value",0.981
same,normalized growth,"S. cerevisiae deletion strains, locus YOR270C, strain vph1, stronger effect = lower value",1
same,normalized growth,"S. cerevisiae deletion strains, locus YOR290C, strain snf2, stronger effect = lower value",0.982
same,normalized growth,"S. cerevisiae deletion strains, locus YPL051W, strain arl3, stronger effect = lower value",0.981
same,normalized growth,"S. cerevisiae deletion strains, locus YPL078C, strain atp4, stronger effect = lower value",0.982
same,normalized growth,"S. cerevisiae deletion strains, locus YPL106C, strain sse1, stronger effect = lower value",0.946
same,normalized growth,"S. cerevisiae deletion strains, locus YPL240C, strain hsp82, stronger effect = lower value",0.957
same,normalized growth,"S. cerevisiae deletion strains, locus YPL256C, strain CLN2, stronger effect = lower value",1.06
CCn1nc(C)cc1C(=O)O,normalized growth,"S. cerevisiae deletion strains, locus YAL013W, strain DEP1, stronger effect = lower value",0.992
same,normalized growth,"S. cerevisiae deletion strains, locus YBR229C, strain ROT2, stronger effect = lower value",1.01
same,normalized growth,"S. cerevisiae deletion strains, locus YDL101C, strain DUN1, stronger effect = lower value",1.03
same,normalized growth,"S. cerevisiae deletion strains, locus YDR150W, strain NUM1, stronger effect = lower value",0.914
same,normalized growth,"S. cerevisiae deletion strains, locus YEL061C, strain CIN8, stronger effect = lower value",1.03
same,normalized growth,"S. cerevisiae deletion strains, locus YGR078C, strain PAC10, stronger effect = lower value",1.02
same,normalized growth,[1],1.07
same,normalized growth,"S. cerevisiae deletion strains, locus YHR087W, strain rtc3, stronger effect = lower value",1.01
same,normalized growth,[2],1.02
same,normalized growth,"S. cerevisiae deletion strains, locus YJR043C, strain POL32, stronger effect = lower value",0.962
same,normalized growth,"S. cerevisiae deletion strains, locus YJR075W, strain HOC1, stronger effect = lower value",1.02
same,normalized growth,"S. cerevisiae deletion strains, locus YKL190W, strain CNB1, stronger effect = lower value",1.02
same,normalized growth,"S. cerevisiae deletion strains, locus YLR039C, strain RIC1, stronger effect = lower value",1.1
same,normalized growth,"S. cerevisiae deletion strains, locus YLR058C, strain SHM2 (second series), stronger effect = lower value",1.02
same,normalized growth,"S. cerevisiae deletion strains, locus YLR085C, strain ARP6, stronger effect = lower value",1.3 [resistant] (active)
same,normalized growth,"S. cerevisiae deletion strains, locus YLR262C, strain YPT6, stronger effect = lower value",1.07
same,normalized growth,"S. cerevisiae deletion strains, locus YML094W, strain GIM5, stronger effect = lower value",1.02
same,normalized growth,"S. cerevisiae deletion strains, locus YMR219W, strain ESC1, stronger effect = lower value",1.01
same,normalized growth,"S. cerevisiae deletion strains, locus YMR263W, strain SAP30, stronger effect = lower value",0.987
same,normalized growth,"S. cerevisiae deletion strains, locus YMR307W, strain GAS1, stronger effect = lower value",1.24
same,normalized growth,"S. cerevisiae deletion strains, locus YNL153C, strain GIM3, stronger effect = lower value",1
same,normalized growth,"S. cerevisiae deletion strains, locus YNL298W, strain CLA4 (second series), stronger effect = lower value",1.04
same,normalized growth,"S. cerevisiae deletion strains, locus YNL322C, strain KRE1, stronger effect = lower value",0.999
same,normalized growth,"S. cerevisiae deletion strains, locus YNR030W, strain Alg12, stronger effect = lower value",1.02
same,normalized growth,"S. cerevisiae deletion strains, locus YPL055C, strain LGE1, stronger effect = lower value",0.931
same,normalized growth,"S. cerevisiae deletion strains, locus YPL241C, strain CIN2, stronger effect = lower value",1.03
same,normalized growth,"S. cerevisiae deletion strains, locus YPR135W, strain CTF4, stronger effect = lower value",0.994
same,normalized growth,"S. cerevisiae strains, strain wild type, stronger effect = lower value",1.02
